Hit rate of the full screen: of about 340,000 compounds, about 1,000 (0.29%) were called active. Not all results are given here. Entries with a potency or affinity are not part of this list. Values without a mark were called inactive. Cut-off read from the data, not from the text of the source: inconclusive = inhibition above about 27% without an active follow-up result; inactive = below that.
test: H1N1 influenza NS1A inhibitors, functional cell based assay (AID 504329); details: percent inhibition, at 12.5 µM, active compounds read high

| Structure (SMILES) | inhibition [%] |
| --- | --- |
| CCOC(=O)c1sc(NC(=O)CNCc2cccnc2)c(C(=O)OCC)c1C | -2.69 |
| CCOC(=O)c1c(NC(=O)COC(=O)c2ccccn2)sc(C(=O)N(C)C)c1C | -8.42 |
| COCCN(C(=O)c1csnn1)C(C(=O)NC1CCCCC1)c1ccccc1F (stereo unspecified) | -4.23 |
| CCCSc1ccc([C@H]2N[C@@](C)(C(=O)OC)[C@H]3C(=O)N(C)C(=O)[C@@H]23)cc1 | 6.02 |
| COC(=O)c1cc2cc(NS(=O)(=O)c3ccc(C)cc3)ccc2s1 | -3.1 |
| Oc1[nH]c2ccc(Br)cc2c1N=NC(=S)Nc1ccc(F)cc1 | -7.69 |
| O=C(N=Nc1c(O)[nH]c2ccccc12)c1ccc(CN2CCOCC2)cc1 | 7.41 |
| NC(=S)N=Nc1c(O)[nH]c2ccccc12 | 14.1 |
| N=C(N)N=Nc1c(O)[nH]c2ccc(Br)cc12 | -0.68 |
| Cc1ccc(N(CC(=O)NC2CCCCC2)C(=O)CNC(=O)c2ccco2)cc1C | 7.87 |
| CC(C)c1ccc(C(=O)OCC(=O)NC2CCCC2)cc1 | 1.66 |
| CCOc1ccc(N2CC(O)(c3cccs3)[N+]3=C2CCCC3)cc1 (stereo unspecified) | 2.37 |
| COc1ccccc1C(=O)NC(CCSC)C(=O)NCc1ccncc1 (stereo unspecified) | -4.75 |
| CCc1cc2c(=O)oc(-c3ccc(F)cc3)nc2s1 | -6.8 |
| COC(=O)C1CC2=C(CCC2=O)N(c2ccccc2)C1=O (stereo unspecified) | -7.88 |
| Cc1ccc(S(=O)(=O)N(C)C)cc1NC(=O)COC(=O)/C(=C/c1ccc(F)cc1)c1cccs1 | -0.58 |
| O=C1/C(=C/c2ccccc2)Nc2ccccc21 | 14.7 |
| O=C1Nc2ccccc2C1=O | 0.1 |
| O=C(COC(=O)CN1C(=O)COc2ccccc21)NCc1ccc(F)cc1 | -6.84 |
| COc1ccc(CN(C)CC(=O)Nc2sc3c(c2C#N)CCC3)c(OC)c1 | -1.01 |
| CCc1ccc(NSc2ccccc2[N+](=O)[O-])cc1 | 28.4 |
| O=[N+]([O-])c1nn(-c2ccccc2)[n+]([O-])c1N1CCN(c2ccccc2F)CC1 | 2.62 |
| CC(=O)c1ccc(NC(=S)Nc2ccc(Br)c(Cl)c2)cc1 | -4.9 |
| CC(=O)N(C)c1ccc(N=C2C(=O)Nc3ccccc32)cc1 | 3.21 |

| Structure (SMILES) | inhibition [%] |
| --- | --- |
| Cc1ccc(N=C2C(=O)Nc3ccccc32)cc1 | -4.95 |
| C=CCn1c(SCC(=O)N(C)C)nc2cc(C(=O)O)ccc2c1=O | -7.19 |
| C=CCn1c(Sc2ccccc2)nc2c1c(=O)[nH]c(=O)n2C | -6.06 |
| COc1ccc([C@H]2CC(=O)C=C(c3ccc(O)cc3)C2)cc1OC | -4.89 |
| CN(C)c1ccc(C(=O)NN2C(=O)c3ccccc3C2=O)cc1 | -1.57 |
| CN(C)c1ccc(/C=N/N2C(=O)c3ccccc3C2=O)cc1 | -9.49 |
| CCc1ccc(-c2cc(C)no2)cc1S(=O)(=O)Nc1cc(C)on1 | 1.29 |
| Cc1ccccc1-c1nc(CS(=O)CC(=O)NCCN2CCOCC2)c(C)o1 (stereo unspecified) | -1.58 |
| Nc1ccccc1N=Nc1ccccc1N | 18.4 |
| CC(C)(C)C1=CC(O)(c2ccccc2)C=C(C(C)(C)C)C1=O | -2.37 |
| COc1cccc(NC(=O)COC(=O)c2ccco2)c1 | 7.2 |
| CCOc1cccc(CNCCCSc2ncccn2)c1 | 1.33 |
| O=C1c2ccccc2C(=O)c2c1ccc(O)c2O | 17.2 |
| O=C(O)c1cccc2cccc(-c3c4ccc(=O)c(O)c-4oc4c(O)c(O)ccc34)c12 | 13 |
| Cc1ccc(OCCNC(=O)C2CC(=O)N(Cc3ccccc3)C2)cc1 (stereo unspecified) | 4.88 |
| CC1CCN(S(=O)(=O)c2ccccc2[N+](=O)[O-])CC1 | 16.9 |
| CC1CCN(CC(O)COc2ccc(-c3ccccc3)cc2)CC1 (stereo unspecified) | 19.9 |
| Cc1nn(-c2cc(N3CCCCC3)ccc2N)c(=O)c2ccccc12 | 2.92 |
| CN1CCN(c2ccc(N)c(N3CCN(C)CC3)c2)CC1 | 17.9 |
| O=C(C[C@@H]1C/C=C\C[C@@H](Cc2ccc(F)cc2)C(=O)OCCNC1=O)NCCO | 0.47 |
| O=C1Nc2ccc(Br)cc2C12OCCO2 | -14.6 |
| CCOc1ccc(C(=O)NCc2ccc3c(c2)OCO3)cc1OCC | -1.8 |
| O=C(COC(=O)c1ccc[nH]c1=O)NC1CCCCCCC1 | -1.92 |
| N#CC(c1ccc(Cl)cc1)c1ccc2c(C(F)(F)F)cc(C(F)(F)F)nc2n1 (stereo unspecified) | 21.3 |

| Structure (SMILES) | inhibition [%] |
| --- | --- |
| FC(F)(F)c1cc(C(F)(F)F)c2ccc(Oc3ccccc3)nc2n1 | -1.17 |
| Cc1ccc(/C=N/Nc2ccc3c(C(F)(F)F)cc(C(F)(F)F)nc3n2)cc1 | -11.1 |
| N#CC(c1cccc(Cl)c1)c1ccc2c(C(F)(F)F)cc(C(F)(F)F)nc2n1 (stereo unspecified) | 20.9 |
| O=C(C1=C[C@H](c2ccc3c(c2)OCO3)C[C@H](OCCCCO)O1)N1CCOCC1 | -1.7 |
| O=C(c1cc2cc(F)ccc2[nH]1)N1CCCC(Nc2ccc(F)cc2)C1 (stereo unspecified) | 9.28 |
| CC(C)c1ccc(S(=O)(=O)/N=C2\C=C(NS(=O)(=O)c3ccccc3)C(=O)c3ccccc32)cc1 | 14.3 |
| CCc1ccc(S(=O)(=O)/N=C2\C=C(NS(=O)(=O)c3ccccc3)C(=O)c3ccccc32)cc1 | 11.2 |
| CC(C)(C)c1ccc(S(=O)(=O)/N=C2\C=C(NS(=O)(=O)c3ccccc3)C(=O)c3ccccc32)cc1 | 11.3 |
| CCc1ccc(S(=O)(=O)/N=C2\C=C(Nc3ccc(C(=O)O)cc3)C(=O)c3ccccc32)cc1 | 25.1 |
| Cc1ccc(S(=O)(=O)Nc2c(NC3CCCCC3)c3ccccc3oc2=O)c(C)c1 | 0.02 |
| Cc1ccn(CCC(=O)N2CCCC(CCC(=O)N3CCN(c4ccccn4)CC3)C2)n1 (stereo unspecified) | -2.86 |
| Cc1cc(C)c(NC(=O)CNC(=O)COC(=O)CNC(=O)c2ccc(Cl)cc2Cl)c(C)c1 | -0.98 |
| CCOC(=O)N1CCC(NS(=O)(=O)c2cc(Br)cc3c2N(C(=O)CC)CC3)CC1 | 7.36 |
| Cc1ccccc1Nc1c(-c2ccccn2)nc2c(C)cccn12 | -0.06 |
| Cc1ccc(Nc2c(-c3ccccn3)nc3cc(C)ccn23)cc1 | 53 |
| Cc1ccn2c(Nc3ccccc3)c(-c3ccccn3)nc2c1 | -0.92 |
| Cc1cccc(C)c1Nc1c(-c2ccccn2)nc2ccccn12 | 29.7 |
| CCOC(=O)CN(C(=O)c1snc(C(N)=O)c1N)C(C(=O)NC1CCCCC1)c1ccc(F)cc1 (stereo unspecified) | 1.16 |
| COc1ccc(C(=O)N/C(=C\c2cn(C)c3ccccc23)C(=O)NCCCn2ccnc2)cc1OC | 4.02 |
| O=C(NCCc1ccc(Cl)cc1)C(=O)c1c[nH]c2ccccc12 | -31.4 |
| O=C(Nc1ccc(N2CCOCC2)cc1)C1CCCCN1S(=O)(=O)c1ccccc1 (stereo unspecified) | -25.6 |
| c1ccc(CN2CCNCC2)nc1 | 2.99 |
| c1cc(CNCCN2CCNCC2)ccn1 | -2.65 |
| CN(CCCNC(=O)CCC(=O)N1CCOc2ccc(Cl)cc21)Cc1ccccc1 | 3.8 |

| Structure (SMILES) | inhibition [%] |
| --- | --- |
| O=C(CN1C(=O)NC2(CCc3ccccc32)C1=O)c1cccs1 (stereo unspecified) | -5.04 |
| COc1ccc(CCN=Cc2ccccc2O)cc1OC | -18.6 |
| COc1ccc(Cc2nnc(SC)[nH]c2=O)cc1OC | -0.91 |
| COc1ccc(Cc2nc3ccccc3n2CC(=O)N/N=C/c2ccc(C)cc2O)cc1OC | 1.09 |
| COc1ccccc1/C=N/Nc1nc(C)cc(C)n1 | -18.3 |
| COc1ccc(/C=N/Nc2nnc(Cc3ccc(OC)c(OC)c3)c(=O)[nH]2)cc1 | 12.1 |
| CCc1ccc2[nH]c3nc(N/N=C/c4ccc(O)cc4O)nnc3c2c1 | 1.89 |
| COc1ccc(/C=N/Nc2nnc(Cc3ccc(OC)c(OC)c3)c(=O)[nH]2)cc1OC | -2.26 |
| COc1ccc(Cc2nccc3cc(OC)c(OC)cc23)cc1OC | 0.89 |
| COc1ccc(NC2c3ccccc3C(=O)N2c2ccccn2)cc1Cl (stereo unspecified) | 25 |
| Cn1c(=O)c(=O)n(C)c2cc(S(=O)(=O)NCc3ccc(Cl)cc3)ccc21 | -12 |
| O=C(CSc1ccccc1)NNC(=O)c1ccncc1 | -1.89 |
| CC(C)CC(=O)Nc1nnc(S(=O)(=O)Nc2ccccc2)s1 | 0.61 |
| CCCCn1c(=O)[nH]c(=O)c2c1nc(-c1ccccc1OC(F)F)n2C | -2.54 |
| Cc1ccc(NCC(=O)N/N=C/c2cccn2C)cc1 | 1.43 |
| Cc1cc(N2CCN(CC(O)C(F)(F)F)CC2)c2ccccc2n1 (stereo unspecified) | 15.7 |
| CCC(CO)Oc1cc(NCc2cccc(C(F)(F)F)c2)c2ncn(C(C)C)c2c1 (stereo unspecified) | -6.24 |
| COCCN(CC1CCCN(C2Cc3ccccc3C2)C1)C(=O)CCC(C)=O (stereo unspecified) | -22.6 |
| CN(CC(=O)Nc1ccc(Cl)cc1F)C1=NS(=O)(=O)c2ccccc21 | 5.4 |
| COc1ccc(S(=O)(=O)Nc2ccc(NC(C)=O)cc2)cc1[N+](=O)[O-] | 9.65 |
| Clc1ccc(CNc2ccc(N3CCN(Cc4ccccc4)CC3)cc2)cc1 | 20.5 |
| CCOc1ccc(CNc2ccc(N3CCCC3)cc2)cc1 | 21.7 |
| COc1cc(CNc2ccc(N3CCCC3)cc2)cc(Cl)c1OC | 21.3 |
| CCOc1c(Cl)cc(CNc2ccc(N3CCCC3)cc2)cc1OC | 15.9 |

From PubChem BioAssay AID504329 (Southern Research Specialized Biocontainment Screening …, 2011)
